Inconclusive results are not listed. A call without a number means that no potency is given here. Values without a mark were called inactive. Activity calls are given as the source filed them. The call rests on the fitted dose curve; in most records, active means well fitted curve in the direction sought with a large enough effect in the repeat runs; inconclusive means weak or mixed curves; inactive means no such curve, though single readings can be large; an effect the other way counts as inactive or inconclusive.

Luciferin 4-monooxygenase (Photinus pyralis), sequence (P08659 whole entry, looked up): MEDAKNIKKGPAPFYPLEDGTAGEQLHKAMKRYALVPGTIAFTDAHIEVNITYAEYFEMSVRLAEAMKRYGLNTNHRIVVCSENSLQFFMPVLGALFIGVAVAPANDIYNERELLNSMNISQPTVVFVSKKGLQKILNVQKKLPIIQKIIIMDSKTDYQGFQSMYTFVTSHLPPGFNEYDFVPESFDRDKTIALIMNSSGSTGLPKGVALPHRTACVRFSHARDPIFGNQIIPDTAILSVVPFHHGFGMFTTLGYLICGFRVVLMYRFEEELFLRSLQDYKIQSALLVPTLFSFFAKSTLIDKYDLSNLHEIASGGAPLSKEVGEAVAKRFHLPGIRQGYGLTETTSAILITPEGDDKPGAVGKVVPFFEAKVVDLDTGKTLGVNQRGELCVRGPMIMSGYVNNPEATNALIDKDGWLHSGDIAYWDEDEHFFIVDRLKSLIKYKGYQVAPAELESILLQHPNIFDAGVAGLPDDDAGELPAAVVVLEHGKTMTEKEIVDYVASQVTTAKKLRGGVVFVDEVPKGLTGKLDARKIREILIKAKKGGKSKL

Tested on in the first test: not listed separately
Briefly: qHTS assay to identify small molecule antagonists of the estrogen related receptor (ERR) signaling pathway from Tox21 library - cell viability counter screen (AID 1224834). Further: nearly all actives have a fitted effect of over 30% in size. The following applies: ERR reporter cells viability, CellTiter-Fluor, 17.5 h; series mostly up to 92.4 µM. A digest of the protocol: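 Compounds in DMSO were pinned onto ERR cells that had been incubated for 6 h, and the plates were held at 37 C for 17.5 h. CellTiter-Fluor reagent was then added and fluorescence was measured after 30 min.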
Turning to `O=C(NCCc1c[nH]c2ccccc12)c1cccnc1`, the Potency result was “inactive”.
Still for that read-out and setting: the same measure for `BrCc1cccc(Oc2ccccc2)c1`: “inactive”.
The same measure, in the same setting: the same measure for `CCCCCCOc1ccccc1C(N)=O`: “inactive”; for `CC(C)=CCOC(=O)c1ccccc1`: “inactive”; for `CCOCCOC(=O)/C=C/c1ccc(OC)cc1`: “inactive”.
Same read-out and setting: the same measure for `O=C(Nc1ccc(Cl)c(Cl)c1)C1CC1`: “inactive”.
Regarding `N[C@@H](CCC(=O)N[C@@H](CS)C(=O)NCC(=O)O)C(=O)O`, the viability change, negative = cytotoxic is 0.69% [at 19 µM].
For the molecule `CC(C)NCC(O)COc1cccc2[nH]ccc12` (configuration not stated), the Potency result was “inactive”.
Same read-out and setting: next, `O=P(O)(O)OP(=O)(O)O`: “inactive”; `CC1=C(C(=O)O)N2C(=O)[C@@H](NC(=O)[C@H](N)c3ccc(O)cc3)[C@H]2SC1`: “inactive”; `OC[C@H](Cc1cccc(O)c1)[C@H](CO)Cc1cccc(O)c1`: “inactive”.
The same measure, in the same setting: the same measure for `c1ccc2c(c1)ccc1c3ccccc3ccc21`: “inactive”.
Still for that read-out and setting: next, `CC(C)C(=O)OCCc1ccccc1`: “inactive”.
For the molecule `CCOC(=O)c1ccc(OC(=O)CCCCCN=C(N)N)cc1`, the Potency result was “inactive”.
On the same count and under the same terms, the same measure for `Cc1ccc2ccc(Cl)cc2n1`: “inactive”.
As to `CCCCCCCCCCl`, the Potency entry was “inactive”.
The same measure, in the same setting: next, `CC(=O)OC(C)OC(=O)C(C)c1ccc(-c2ccccc2)c(F)c1` (configuration not stated): “inactive”.

The target in the next test is Luciferin 4-monooxygenase (Photinus pyralis) (UniProt P08659). Briefly: qHTS assay to identify small molecule inhibitors of firefly luciferase (AID 1224835). Further: nearly all actives have a fitted effect of over 25% in size. Further: potency means the concentration at half of the fitted maximal effect. The conditions noted are these: purified P. pyralis luciferase, luminescence inhibition; series mostly up to 115 µM. A digest of the protocol:
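Quantitative HTS format; KM concentrations of both substrates. Purified P. pyralis FLuc activity quantified from luminescence images.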
(In general: qHTS replaces the single test concentration by a dilution series.)
`O=C(OCC1(COC(=O)c2cccnc2)CCCC(COC(=O)c2cccnc2)(COC(=O)c2cccnc2)C1O)c1cccnc1`: the Potency entry is “inactive”.
Turning to `CCOc1cc([N+](=O)[O-])c(OCC)cc1N1CCOCC1`, the Potency entry is “inactive”.
Consider `Cc1ccccc1C(=O)Nc1ccc(C(=O)N2CCCC(N(C)C)c3ccccc32)cc1` (configuration not stated), for which the Potency entry was “inactive”.
Same read-out and setting: the same measure for `COCCOC(=O)C1=C(C)NC(C)=C(C(=O)OC(C)C)C1c1cccc([N+](=O)[O-])c1` (configuration not stated): “inactive”; for `Nc1cccc(O)c1`: “inactive”; for `COc1cc(N)ccc1C`: “inactive”.
Same read-out and setting: the same measure for `O=C(c1ccc(O)cc1)c1ccc(O)c(O)c1O`: 63.5 µM (active); for `CC(CN)CC(C)(C)CCN` (configuration not stated): “inactive”; for `O=C1c2cccc3c2[C@H](CCC3)CN1[C@@H]1CN2CCC1CC2`: “inactive”.
On the same count and under the same terms, the same measure for `CC(N)C(=O)OC(C)(C)Cc1ccc(Cl)cc1` (configuration not stated): “inactive”.
With `CC(COC(C)(C)C)OCCCO` (configuration not stated), the Potency result is “inactive”.
Still for that read-out and setting: the same measure for `CC1(CO)CN(c2ccccc2)NC1=O` (configuration not stated): “inactive”; for `O=S(=O)(O)c1cc(O)c2ccc(Nc3ccccc3)cc2c1`: 17.8 µM (active); for `C#CC(C)N(C)C(=O)Nc1ccc(Cl)cc1` (configuration not stated): 63.2 µM (active).
Same read-out and setting: next, `N[C@@H](CCC(=O)Nc1ccc([N+](=O)[O-])cc1)C(=O)O`: “inactive”.

The values above are taken from PubChem BioAssay (Tox21).
